# For part of these data: Measured potencies and affinities stand elsewhere. Active and inactive are the calls of the source.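 How the source made its calls, unless noted: active means primary screen active and over 50% activation in each of two duplicate runs; inactive means the rest.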
# How the values were obtained:
# [1] = test system: TRPC4 beta (transient receptor potential cation channel C4), mouse; assay: activators of mouse TRPC4 channel, confirmation, cell-based, Fluo4 calcium, HEK293 TRPC4beta/mu-opioid, duplicates, 10 µM (AID 2426;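 active means fluorescence ratio normalized to control raised more than 50% in primary screen plus both repeat runs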;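 on activation: percent rise of integrated ratio over buffer wells lacking compound which define 0%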); conditions: Fluo4 calcium fluorescence, at 10 µM; active compounds read high
# [2] = test system: transient receptor potential cation channel C4 beta (TRPC4), mouse; assay: activators of mouse TRPC4 channel, confirmation, cell-based, second round, Fluo4, HEK293 TRPC4beta/mu-opioid, 1 µM (AID 2461); conditions: Fluo4 calcium fluorescence, at 1 µM; active compounds read high;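 on activation: 0% = wells without test compound as baseline of integrated fluorescence ratio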
# [3] = test system: TRPC4 (transient receptor potential cation channel C4 beta), mouse; assay: positive allosteric modulators of mouse TRPC4, confirmation, cell-based, second round, Fluo-4, HEK293 TRPC4beta/mu-opioid, 1 µM (AID 2554;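 active means primary screen hit whose fluorescence ratio, in both repeats, exceeds the weak agonist control mean by 3 SD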); conditions: DAMGO EC20, Fluo-4 calcium flux, at 1 µM; active compounds read high
# [4] = test system: TRPC4 beta (transient receptor potential cation channel C4), mouse; assay: positive allosteric modulators of mouse TRPC4, confirmation, cell-based, Fluo-4, HEK293 TRPC4beta/mu-opioid (AID 2555;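 active means primary screen hit whose calcium fluorescence ratio, in both repeats, exceeds the weak agonist control mean by 3 SD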); conditions: DAMGO EC20, Fluo-4 calcium flux, at 10 µM; active compounds read high
# [5] = target: Short transient receptor potential channel 4 (Mus musculus) (UniProt Q9QUQ5); assay: inhibitors of mouse TRPC4 channel, confirmation, cell-based, Fluo4, HEK293 TRPC4beta/mu-opioid (AID 2636;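 active means calcium signal cut by more than 3 SD below the full-agonist control yet still positive, in both repeats and the earlier primary screen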); conditions: DAMGO, Fluo4 calcium flux, at 10 µM; active compounds read high
# Short transient receptor potential channel 4 (Mus musculus), sequence (Q9QUQ5 whole entry, looked up): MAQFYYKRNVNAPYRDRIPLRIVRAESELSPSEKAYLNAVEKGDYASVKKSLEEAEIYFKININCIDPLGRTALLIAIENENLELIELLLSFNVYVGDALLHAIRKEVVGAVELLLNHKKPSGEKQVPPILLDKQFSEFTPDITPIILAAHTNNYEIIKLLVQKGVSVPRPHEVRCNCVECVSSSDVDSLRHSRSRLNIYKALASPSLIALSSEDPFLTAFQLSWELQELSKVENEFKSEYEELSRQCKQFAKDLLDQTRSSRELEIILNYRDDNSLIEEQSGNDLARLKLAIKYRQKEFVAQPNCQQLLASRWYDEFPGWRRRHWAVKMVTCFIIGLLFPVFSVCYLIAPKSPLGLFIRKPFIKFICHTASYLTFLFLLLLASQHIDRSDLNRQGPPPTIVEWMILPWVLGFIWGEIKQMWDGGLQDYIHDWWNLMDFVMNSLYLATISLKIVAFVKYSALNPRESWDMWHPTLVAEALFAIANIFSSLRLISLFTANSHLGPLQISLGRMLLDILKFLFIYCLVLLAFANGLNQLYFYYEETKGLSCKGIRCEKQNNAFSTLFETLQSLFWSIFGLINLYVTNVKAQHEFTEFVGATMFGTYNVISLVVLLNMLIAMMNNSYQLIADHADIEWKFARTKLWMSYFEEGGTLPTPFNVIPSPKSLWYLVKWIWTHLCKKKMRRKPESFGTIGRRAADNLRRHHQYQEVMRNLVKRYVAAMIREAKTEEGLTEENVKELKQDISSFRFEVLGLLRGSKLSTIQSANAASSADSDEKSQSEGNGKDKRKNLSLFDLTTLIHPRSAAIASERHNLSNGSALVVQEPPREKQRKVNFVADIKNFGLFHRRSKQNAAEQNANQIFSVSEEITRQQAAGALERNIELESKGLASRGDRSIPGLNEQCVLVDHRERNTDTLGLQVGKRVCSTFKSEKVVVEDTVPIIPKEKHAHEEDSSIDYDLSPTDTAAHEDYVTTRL
# [6] = target: Short transient receptor potential channel 4 (Mus musculus) (UniProt Q9QUQ5); assay: inhibitors of mouse TRPC4 channel, confirmation, cell-based, second round, Fluo4, HEK293 TRPC4beta/mu-opioid, 1 µM (AID 2637;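 active means calcium signal ratio cut to more than 3 SD under the fully stimulated control mean yet still positive, in both repeats and the primary screen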;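 on inhibition: percent of integrated ratio relative to wells lacking test compound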); conditions: Fluo4 calcium flux, DAMGO, at 1 µM; active compounds read high
# [7] = target: Short transient receptor potential channel 4 (Mus musculus) (UniProt Q9QUQ5); assay: TRPC4 positive allosteric modulators, dose response, cell-based, HEK293 TRPC4/mu-opioid, Fluo-4 calcium, EC20 DAMGO (AID 434941;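 active means earlier screen potentiator hit that boosts the TRPC4 ion channel at some dose, with a dose response; inactive means no potentiation, no dose response, or not a prior hit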;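 further: calcium entry triggered by an EC20 dose of DAMGO at the co-expressed mu-opioid receptor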)
# [8] = target: Short transient receptor potential channel 6 (Mus musculus) (UniProt Q61143); assay: inhibition of mouse TRPC6 channel, confirmation, selectivity assay for TRPC4 inhibitor project, cell-based, HEK293, membrane potential dye, duplicate (AID 434948;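 active means active in primary screen and both duplicates, each dropping signal beyond three positive-control SD with fluorescence still positive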); conditions: HEK293 TRPC6, membrane potential dye fluorescence, at 10 µM, stimulated with maximal-effect acetylcholine; active compounds read high
# Short transient receptor potential channel 6 (Mus musculus), sequence (Q61143 whole entry, looked up): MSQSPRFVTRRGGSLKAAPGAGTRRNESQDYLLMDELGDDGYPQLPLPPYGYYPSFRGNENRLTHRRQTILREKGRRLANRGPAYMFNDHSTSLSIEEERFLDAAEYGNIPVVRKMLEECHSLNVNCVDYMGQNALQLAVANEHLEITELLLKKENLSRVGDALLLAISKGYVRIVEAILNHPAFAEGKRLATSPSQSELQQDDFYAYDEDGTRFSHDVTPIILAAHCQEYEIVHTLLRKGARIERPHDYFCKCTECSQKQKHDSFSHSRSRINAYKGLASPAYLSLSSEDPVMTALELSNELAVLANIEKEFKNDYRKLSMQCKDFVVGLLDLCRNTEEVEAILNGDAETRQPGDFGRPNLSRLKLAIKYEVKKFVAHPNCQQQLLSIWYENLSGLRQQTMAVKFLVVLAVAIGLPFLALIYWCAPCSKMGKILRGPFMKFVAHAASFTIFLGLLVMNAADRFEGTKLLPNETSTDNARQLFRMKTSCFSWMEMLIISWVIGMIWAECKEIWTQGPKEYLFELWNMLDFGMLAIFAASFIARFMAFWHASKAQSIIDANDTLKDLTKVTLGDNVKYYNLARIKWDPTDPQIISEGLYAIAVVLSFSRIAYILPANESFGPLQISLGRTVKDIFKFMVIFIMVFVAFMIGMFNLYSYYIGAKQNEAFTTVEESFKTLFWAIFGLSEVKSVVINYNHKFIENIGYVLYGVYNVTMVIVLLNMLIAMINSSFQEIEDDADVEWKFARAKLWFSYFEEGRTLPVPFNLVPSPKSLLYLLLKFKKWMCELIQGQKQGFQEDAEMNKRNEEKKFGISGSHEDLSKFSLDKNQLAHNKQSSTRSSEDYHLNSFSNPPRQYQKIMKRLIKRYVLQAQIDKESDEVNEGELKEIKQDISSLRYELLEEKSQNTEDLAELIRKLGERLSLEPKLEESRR
# [9] = target: Short transient receptor potential channel 6 (Mus musculus) (UniProt Q61143); assay: activation of mouse TRPC6 channel, confirmation, selectivity assay for TRPC4 activator project, cell-based, HEK293, membrane potential dye, duplicate (AID 434950;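 active means membrane potential signal rise above negative control mean plus 3 SD in both duplicates, also active in the earlier TRPC4 screen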;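 on activation: 0% = buffer only wells and 100% = acetylcholine maximal-effect wells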); conditions: HEK293 TRPC6, membrane potential fluorescence, at 10 µM; active compounds read high
# [10] = target: Short transient receptor potential channel 6 (Mus musculus) (UniProt Q61143); assay: TRPC6 potentiation by TRPC4 potentiator hits, confirmation, selectivity assay for TRPC4 potentiator project, HEK293 cells, membrane potential dye, duplicate (AID 434952;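 active means compound raising the membrane signal above positive-control mean plus 3 SD in both repeats, and a primary screen hit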); conditions: HEK293 TRPC6, membrane potential dye fluorescence, at 10 µM, maximal acetylcholine added after compound; active compounds read high
# [11] = target: Short transient receptor potential channel 4 (Mus musculus) (UniProt Q9QUQ5); assay: calcium flux activators in TRPC4/5HT1a cells, counter-screen for TRPC4 activator project, cell-based, second counter screen, HEK293 TRPC4/5HT1a, Fluo-4 (AID 434977;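 active means calcium signal rise above buffer-control mean plus 5 SD in both duplicates, and also a hit in the primary screen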;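 on activation: plate controls were assay buffer for no effect and maximal serotonin response for full effect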); conditions: Fluo-4 calcium flux, at 10 µM; active compounds read high
# [12] = calcium flux inhibitors in TRPC4/5HT1a cells, confirmation, counter-screen for TRPC4 inhibitor project, cell-based, second counter screen, HEK293 TRPC4/5HT1a, Fluo-4 (AID 434978;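 active means primary screen active whose calcium signal fell more than 3 SD beyond the full-serotonin control mean in both duplicate plates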;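 on outcome: serotonin given first at submaximal then at maximal dose after compound preincubation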); conditions: Fluo-4 calcium flux, at 10 µM, serotonin added to trigger calcium flux; active compounds read high
# [13] = test system: TRPC4 (mouse), co-expressed with 5HT1a in HEK293; assay: calcium flux potentiators in TRPC4/5HT1a cells, confirmation, counter-screen for TRPC4 potentiator project, cell-based, second counter screen, HEK293 TRPC4/5HT1a, Fluo-4 (AID 434979;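 active means signal rise over 3 SD above mean of control wells given weak agonist, in both repeats and first screen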); conditions: Fluo-4 calcium flux, at 10 µM, serotonin added at its EC20 dose; active compounds read high
# [14] = calcium flux activation in mu-opioid HEK293 cells, confirmation, counter-screen for TRPC4 activator project, cell-based, HEK293 mu-opioid receptor line (AID 449723;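 active means hit in primary screen, with calcium signal over 5 SD above buffer well mean in both duplicates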;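 further: counter screen cells carry the mu-opioid receptor alone and lack TRPC4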); conditions: Fluo-4 calcium fluorescence, at 10 µM; active compounds read high
# [15] = calcium flux enhancement in mu-opioid HEK293 cells, confirmation, counter-screen for TRPC4 allosteric potentiator project, cell-based, HEK293 mu-opioid receptor line (AID 449724;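 active means calcium signal rise more than 3 SD above the low-dose agonist control mean, in both duplicate plates and the primary screen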); conditions: Fluo-4 calcium flux, at 10 µM, compound added before EC20 DAMGO stimulus; active compounds read high
smiles,measurement,setting,value
CN(C)C(CNC(=O)C1CCN(S(=O)(=O)c2cccc(C(F)(F)F)c2)CC1)c1ccccc1 (stereo not given),outcome,[1],inactive
same,outcome,[2],inactive
same,outcome,[3],inactive
same,outcome,[4],inactive
same,outcome,[5],inactive
same,inhibition,[6],85% (active)
same,outcome,[7],inactive
same,outcome,[8],inactive
same,outcome,[9],inactive
same,outcome,[10],inactive
same,outcome,[11],inactive
same,outcome,[12],inactive
same,outcome,[13],inactive
same,outcome,[14],inactive
same,outcome,[15],inactive
COc1cccc(CNCc2ccccn2)c1OC,outcome,[1],inactive
same,activation,[2],56% (active)
same,outcome,[3],inactive
same,outcome,[4],inactive
same,outcome,[5],inactive
same,outcome,[6],inactive
same,outcome,[7],inactive
same,outcome,[8],inactive
same,activation,[9],40% (active)
same,outcome,[10],inactive
same,outcome,[11],inactive
same,outcome,[12],inactive
same,outcome,[13],inactive
same,outcome,[14],inactive
same,outcome,[15],inactive
Cc1c(C(=O)N(Cc2cccs2)C2CCS(=O)(=O)C2)oc2ccccc12 (stereo not given),outcome,[1],inactive
same,outcome,[2],inactive
same,outcome,[3],inactive
same,outcome,[4],inactive
same,inhibition,[5],97% (active)
same,outcome,[6],inactive
same,outcome,[7],inactive
same,outcome,[8],inactive
same,activation,[9],56.5% (active)
same,outcome,[10],inactive
same,outcome,[11],inactive
same,outcome,[12],inactive
same,outcome,[13],inactive
same,outcome,[14],inactive
same,outcome,[15],inactive
Cc1ccc(S(=O)(=O)Nc2cccc(C(=O)NCC(c3ccco3)N3CCCC3)c2)cc1F (stereo not given),activation,[1],58% (active)
same,outcome,[2],inactive
same,outcome,[3],inactive
same,outcome,[4],inactive
same,outcome,[5],inactive
same,inhibition,[6],67% (active)
same,outcome,[7],inactive
same,outcome,[8],inactive
same,activation,[9],31.5% (active)
same,outcome,[10],inactive
same,outcome,[11],inactive
same,outcome,[12],inactive
same,outcome,[13],inactive
same,outcome,[14],inactive
same,outcome,[15],inactive
CC1CC(C)(C)N(C(=O)CN2C(=O)c3ccccc3C2=O)c2ccccc21 (stereo not given),activation,[1],149% (active)
same,outcome,[2],inactive
same,outcome,[3],inactive
same,outcome,[4],inactive
same,inhibition,[5],73% (active)
same,outcome,[6],inactive
same,outcome,[7],inactive
same,outcome,[8],inactive
same,activation,[9],51.5% (active)
same,outcome,[10],inactive
same,activation,[11],23.1% (active)
same,outcome,[12],inactive
same,outcome,[13],inactive
same,activation,[14],62.6% (active)
same,outcome,[15],inactive
CN(C)C(CNC(=O)c1ccc2c(c1)S(=O)(=O)c1ccccc1C2=O)c1ccco1 (stereo not given),activation,[1],142% (active)
same,outcome,[2],inactive
same,outcome,[3],inactive
same,outcome,[4],inactive
same,inhibition,[5],67% (active)
same,outcome,[6],inactive
same,outcome,[7],inactive
same,outcome,[8],inactive
same,outcome,[9],inactive
same,outcome,[10],inactive
same,activation,[11],42.8% (active)
same,inhibition,[12],29.5% (active)
same,outcome,[13],inactive
same,outcome,[14],inactive
same,outcome,[15],inactive
Cc1ccccc1C(=O)Nc1c(C(=O)N(CCN(C)C)Cc2ccco2)oc2ccccc12,activation,[1],84% (active)
same,outcome,[2],inactive
same,outcome,[3],inactive
same,outcome,[4],inactive
same,outcome,[5],inactive
same,outcome,[6],inactive
same,outcome,[7],inactive
same,outcome,[8],inactive
same,activation,[9],33.5% (active)
same,outcome,[10],inactive
same,outcome,[11],inactive
same,outcome,[12],inactive
same,outcome,[13],inactive
same,outcome,[14],inactive
same,outcome,[15],inactive
CC1CCCN(CCOCCOc2ccccc2-c2ccccc2)C1 (stereo not given),outcome,[1],inactive
same,outcome,[2],inactive
same,outcome,[3],inactive
same,outcome,[4],inactive
same,inhibition,[5],90% (active)
same,inhibition,[6],53% (active)
same,outcome,[7],inactive
same,outcome,[8],inactive
same,activation,[9],82% (active)
same,outcome,[10],inactive
same,outcome,[11],inactive
same,inhibition,[12],30.7% (active)
same,outcome,[13],inactive
same,outcome,[14],inactive
same,outcome,[15],inactive
COc1ccccc1NS(=O)(=O)c1cccc(C(=O)NC2CCN(Cc3ccccc3)CC2)c1,activation,[1],90% (active)
same,outcome,[2],inactive
same,outcome,[3],inactive
same,outcome,[4],inactive
same,outcome,[5],inactive
same,inhibition,[6],72% (active)
same,outcome,[7],inactive
same,outcome,[8],inactive
same,activation,[9],38.5% (active)
same,outcome,[10],inactive
same,outcome,[11],inactive
same,outcome,[12],inactive
same,outcome,[13],inactive
same,outcome,[14],inactive
same,outcome,[15],inactive
C/C=C(\C)CN1CCC(n2nccc2NC(=O)CCc2ccccc2)CC1,outcome,[1],inactive
same,outcome,[2],inactive
same,outcome,[3],inactive
same,outcome,[4],inactive
same,inhibition,[5],97% (active)
same,inhibition,[6],86% (active)
same,outcome,[7],inactive
same,outcome,[8],inactive
same,activation,[9],58.5% (active)
same,outcome,[10],inactive
same,outcome,[11],inactive
same,outcome,[12],inactive
same,outcome,[13],inactive
same,outcome,[14],inactive
same,outcome,[15],inactive
CC(=O)Nc1ccc(C2(c3ccc(NC(C)=O)cc3)C(=O)Nc3ccccc32)cc1,outcome,[1],inactive
same,outcome,[2],inactive
same,outcome,[3],inactive
same,outcome,[4],inactive
same,inhibition,[5],83% (active)
same,inhibition,[6],61% (active)
same,outcome,[7],inactive
same,outcome,[8],inactive
same,activation,[9],30% (active)
same,outcome,[10],inactive
same,outcome,[11],inactive
same,outcome,[12],inactive
same,outcome,[13],inactive
same,outcome,[14],inactive
same,outcome,[15],inactive
CCOc1ccccc1N(CC(=O)N1CCOCC1)S(=O)(=O)c1ccccc1,activation,[1],155% (active)
same,outcome,[2],inactive
same,outcome,[3],inactive
same,outcome,[4],inactive
same,outcome,[5],inactive
same,outcome,[6],inactive
same,outcome,[7],inactive
same,outcome,[8],inactive
same,activation,[9],56.5% (active)
same,outcome,[10],inactive
same,activation,[11],94% (active)
same,inhibition,[12],16% (active)
same,outcome,[13],inactive
same,activation,[14],74.4% (active)
same,outcome,[15],inactive
Cc1ccc(S(=O)(=O)NCCC(=O)NCC(c2ccco2)N2CCCCC2)cc1C (stereo not given),activation,[1],82% (active)
same,outcome,[2],inactive
same,outcome,[3],inactive
same,outcome,[4],inactive
same,outcome,[5],inactive
same,inhibition,[6],80% (active)
same,outcome,[7],inactive
same,outcome,[8],inactive
same,activation,[9],37% (active)
same,outcome,[10],inactive
same,outcome,[11],inactive
same,outcome,[12],inactive
same,outcome,[13],inactive
same,outcome,[14],inactive
same,outcome,[15],inactive
CCn1cc(CN2CCC(n3nccc3NC(=O)CCCc3ccccc3)CC2)cn1,outcome,[1],inactive
same,outcome,[2],inactive
same,outcome,[3],inactive
same,outcome,[4],inactive
same,inhibition,[5],95% (active)
same,inhibition,[6],58% (active)
same,outcome,[7],inactive
same,outcome,[8],inactive
same,activation,[9],36% (active)
same,outcome,[10],inactive
same,outcome,[11],inactive
same,outcome,[12],inactive
same,outcome,[13],inactive
same,outcome,[14],inactive
same,outcome,[15],inactive
OCC1(CC2CCCCO2)CCN(Cc2nc3ccccc3[nH]2)CC1 (stereo not given),outcome,[1],inactive
same,outcome,[2],inactive
same,outcome,[3],inactive
same,outcome,[4],inactive
same,inhibition,[5],67% (active)
same,outcome,[6],inactive
same,outcome,[7],inactive
same,outcome,[8],inactive
same,activation,[9],26.5% (active)
same,outcome,[10],inactive
same,outcome,[11],inactive
same,outcome,[12],inactive
same,outcome,[13],inactive
same,outcome,[14],inactive
same,outcome,[15],inactive
O=C(C[n+]1cc2ccccc2c2ccccc21)c1ccccc1,activation,[1],212% (active)
same,outcome,[2],inactive
same,outcome,[3],inactive
same,outcome,[4],inactive
same,inhibition,[5],94% (active)
same,outcome,[6],inactive
same,outcome,[7],inactive
same,inhibition,[8],29.5% (active)
same,outcome,[9],inactive
same,outcome,[10],inactive
same,activation,[11],27.6% (active)
same,inhibition,[12],33.5% (active)
same,outcome,[13],inactive
same,outcome,[14],inactive
same,outcome,[15],inactive
OC(CNC1CCCc2ccccc21)COc1c(Cl)cccc1Cl (stereo not given),activation,[1],86% (active)
same,outcome,[2],inactive
same,outcome,[3],inactive
same,outcome,[4],inactive
same,outcome,[5],inactive
same,inhibition,[6],52% (active)
same,outcome,[7],inactive
same,outcome,[8],inactive
same,activation,[9],101% (active)
same,outcome,[10],inactive
same,activation,[11],9.49% (active)
same,inhibition,[12],35.9% (active)
same,outcome,[13],inactive
same,activation,[14],14.8% (active)
same,outcome,[15],inactive

# — PubChem BioAssay
